About 79,000 compounds went through this panel and 15% of them were active in at least one assay; those are over-represented in the sample as a whole. Active and inactive are the calls of the source. Cut-off read from the data, not from the text of the source: active = growth inhibition above about 70%; inactive = the rest.
Assays:
[1] = NCI Yeast Anticancer Drug Screen. Data for the rad52 strain (AID 147);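 note: 0% = growth of vehicle-treated control cultures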; conditions: S. cerevisiae rad52 mutant growth inhibition, hits give high values
Summary of the method: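 Read-out: growth inhibition versus vehicle-treated controls. Cells were a DNA repair-deficient yeast strain treated with compounds.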

[2] = NCI Yeast Anticancer Drug Screen. Data for the wt1 strain (AID 149);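 note: 0% = growth of vehicle-treated wt1 cultures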; conditions: S. cerevisiae wt1 strain (SPY 50644) growth inhibition, hits give high values
Summary of the method: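 Each compound is tested on wt1 yeast and the loss of growth versus vehicle gives the inhibition value.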

[3] = NCI Yeast Anticancer Drug Screen. Data for the rad50EPP+ strain (AID 151);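 note: 0% = growth of vehicle-treated control cultures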; conditions: S. cerevisiae rad50 mutant strain, hits give high values
Summary of the method: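 Growth inhibition read against vehicle controls in rad50EPP+ yeast, a strain altered in DNA damage repair, after compound exposure.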

[4] = NCI Yeast Anticancer Drug Screen. Data for the mgt1 strain (AID 153); conditions: S. cerevisiae mgt1 mutant growth inhibition, hits give high values
Summary of the method: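 mgt1 yeast grown with test compound; read-out is growth inhibition versus vehicle-treated cultures.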

[5] = NCI Yeast Anticancer Drug Screen. Data for the rad50 strain (AID 155);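 note: 0% = growth of vehicle-only cultures of the same strain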; conditions: S. cerevisiae rad50 strain growth inhibition, hits give high values
Summary of the method: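 Vehicle-treated cultures provide the reference for the growth inhibition reported for compound-exposed, repair-deficient yeast.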

[6] = NCI Yeast Anticancer Drug Screen. Data for the mec2-1 strain (AID 157); conditions: S. cerevisiae mec2-1 strain, hits give high values
Summary of the method: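 Yeast mec2-1 mutant treated with compound. Readout: growth inhibition vs vehicle controls.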

[7] = NCI Yeast Anticancer Drug Screen. Data for the rad14 strain (AID 159);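 note: 0% = growth of vehicle-treated control cultures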; conditions: S. cerevisiae rad14 strain growth inhibition, hits give high values
Summary of the method: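 Inhibition of growth is reported for a repair-deficient yeast mutant following compound treatment, calculated relative to cultures that received vehicle.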

[8] = NCI Yeast Anticancer Drug Screen. Data for the sgs1 mgt1 strain (AID 161);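 note: 0% = growth of cultures given vehicle only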; conditions: S. cerevisiae sgs1 mgt1 strain, hits give high values
Summary of the method: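 Test agents were incubated with a DNA-repair-mutant yeast strain. Growth was then read and compared against vehicle-treated controls.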

[9] = NCI Yeast Anticancer Drug Screen. Data for the CLN2oe strain (AID 163);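 note: 0% = growth of vehicle-only control cultures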; conditions: S. cerevisiae CLN2oe strain, hits give high values
Summary of the method: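 Read-out: yeast growth inhibition, expressed relative to vehicle-only controls. The strain bears an engineered cell-cycle alteration.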

[10] = NCI Yeast Anticancer Drug Screen. Data for the cln2 rad14 strain (AID 165);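 note: 0% = growth equal to vehicle treated cultures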; conditions: S. cerevisiae cln2 rad14 strain, hits give high values
Summary of the method: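 cln2 rad14 yeast strain; compound exposure; growth inhibition read vs vehicle controls.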

[11] = NCI Yeast Anticancer Drug Screen. Data for the bub3 strain (AID 167); conditions: S. cerevisiae bub3 mutant strain, hits give high values
Summary of the method: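 Mutant yeast screening strain plus compound; vehicle-treated cultures serve as the 0% inhibition reference.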

[12] = NCI Yeast Anticancer Drug Screen. Data for the wt2 strain (AID 169); conditions: S. cerevisiae wt2 strain growth inhibition, hits give high values
Summary of the method: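 Read-out: growth inhibition versus vehicle-treated control cultures after compound exposure of the yeast strain.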

[13] = NCI Yeast Anticancer Drug Screen. Data for the mlh1 strain (AID 171);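 note: 0% = growth of vehicle-treated control cultures of the same strain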; conditions: S. cerevisiae mlh1 strain growth inhibition, hits give high values
Summary of the method: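 Read-out: growth inhibition versus vehicle controls. Strain: engineered yeast with a defined DNA repair or cell cycle defect, compound-treated.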

[14] = NCI Yeast Anticancer Drug Screen. Data for the sgs1 strain (AID 173);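 note: 0% = growth of vehicle-only control cultures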; conditions: S. cerevisiae sgs1 mutant, hits give high values
Summary of the method: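 Read-out: yeast growth inhibition relative to vehicle controls, following compound exposure of a strain with a defined DNA repair/cell cycle alteration.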

[15] = NCI Yeast Anticancer Drug Screen. Data for the mlh1 rad18 strain (AID 175); conditions: S. cerevisiae mlh1 rad18 strain growth inhibition, hits give high values
Summary of the method: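 Yeast w/ defined DNA-repair lesions; compound exposure; growth vs vehicle controls → % inhibition.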

[16] = NCI Yeast Anticancer Drug Screen. Data for the rad18 strain (AID 177); conditions: S. cerevisiae rad18 mutant growth inhibition, hits give high values
Summary of the method: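 Readout: growth inhibition vs vehicle controls. Cells: genetically altered yeast strain, DNA repair defect.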

[17] = at 5.0 µM (retest, dose inferred, filed as 0.5)
[18] = at 50.0 µM (retest, dose inferred, filed as 5.0)

Measured: growth inhibition

CCC(=O)Oc1ccc(/C=N/NC(N)=S)nc1
inactive: [1]; at 1.2 µM -6% | [1]; at 3.7 µM -11% | [1]; at 11.0 µM 4% | [1]; at 33.0 µM 13% | [1]; at 100.0 µM 18% | [2]; at 1.2 µM 0% | [2]; at 3.7 µM 7% | [2]; at 11.0 µM 7% | [2]; at 33.0 µM 13% | [2]; at 100.0 µM 19% | [3]; at 1.2 µM 0% | [3]; at 3.7 µM -5% | [3]; at 11.0 µM -9% | [3]; at 33.0 µM -11% | [3]; at 100.0 µM -12% | [4]; at 1.2 µM -1% | [4]; at 3.7 µM -3% | [4]; at 11.0 µM -2% | [4]; at 33.0 µM -5% | [4]; at 100.0 µM -4% | [5]; at 1.2 µM -7% | [5]; at 3.7 µM -11% | [5]; [17] -6% | [5]; at 11.0 µM -12% | [5]; at 33.0 µM 3% | [5]; [18] 6% | [5]; at 50.0 µM 22.4% | [5]; at 100.0 µM 21% | [6]; at 1.2 µM -2% | [6]; at 3.7 µM 0% | [6]; [17] 0% | [6]; at 11.0 µM 0% | [6]; at 33.0 µM 37% | [7]; at 1.2 µM 1% | [7]; at 3.7 µM 1% | [7]; at 11.0 µM 3% | [7]; at 33.0 µM 10% | [7]; at 100.0 µM 12% | [8]; [17] 0% | [8]; [18] 32% | [8]; at 50.0 µM 39% | [9]; at 1.2 µM -5% | [9]; at 3.7 µM -8% | [9]; at 11.0 µM -11% | [9]; at 33.0 µM -11% | [9]; at 100.0 µM -9% | [10]; [17] -5% | [10]; [18] -14% | [10]; at 50.0 µM 4% | [11]; at 1.2 µM -7% | [11]; at 3.7 µM -4% | [11]; [17] -8% | [11]; at 11.0 µM -15% | [11]; at 33.0 µM -18% | [11]; [18] -13% | [11]; at 50.0 µM 17.1% | [11]; at 100.0 µM -15% | [12]; at 1.2 µM 2% | [12]; at 3.7 µM 7% | [12]; at 11.0 µM 16% | [12]; at 33.0 µM 35% | [12]; at 100.0 µM 34% | [13]; at 1.2 µM -8% | [13]; at 3.7 µM -3% | [13]; at 11.0 µM -6% | [13]; at 33.0 µM -8% | [13]; at 100.0 µM 3% | [14]; at 1.2 µM -16% | [14]; at 3.7 µM -11% | [14]; at 11.0 µM -2% | [14]; at 33.0 µM 9% | [14]; at 100.0 µM 11% | [15]; [17] -2% | [15]; [18] 19% | [15]; at 50.0 µM 26.1% | [16]; at 1.2 µM -4% | [16]; at 3.7 µM 1% | [16]; at 11.0 µM -3% | [16]; at 33.0 µM -8% | [16]; at 100.0 µM -5%
active: [6]; [18] 95% | [6]; at 50.0 µM 87.4% | [6]; at 100.0 µM 91%

COc1cc2c(cc1C[N+](C)(C)CSc1ccccc1)-c1ccccc1CC2
inactive: [1]; at 1.2 µM -12% | [1]; at 3.7 µM -8% | [2]; at 1.2 µM -17% | [2]; at 3.7 µM -14% | [2]; at 11.0 µM 29% | [3]; at 1.2 µM 3% | [3]; at 3.7 µM 20% | [3]; at 11.0 µM 19% | [3]; at 33.0 µM 20% | [3]; at 100.0 µM 43% | [4]; at 1.2 µM 7% | [4]; at 3.7 µM 15% | [4]; at 11.0 µM 30% | [5]; at 1.2 µM -7% | [5]; at 3.7 µM 8% | [5]; [17] 11% | [6]; at 1.2 µM -6% | [6]; at 3.7 µM 6% | [6]; [17] 3% | [7]; at 1.2 µM -12% | [7]; at 3.7 µM -10% | [7]; at 11.0 µM 64% | [8]; [17] -1% | [9]; at 1.2 µM -17% | [9]; at 3.7 µM 6% | [10]; [17] -3% | [11]; at 1.2 µM 17% | [11]; at 3.7 µM -4% | [11]; [17] 1% | [12]; at 1.2 µM 13% | [12]; at 3.7 µM 21% | [13]; at 1.2 µM 6% | [13]; at 3.7 µM 16% | [13]; at 11.0 µM 35% | [14]; at 1.2 µM 2% | [14]; at 3.7 µM 8% | [14]; at 11.0 µM 36% | [15]; [17] -5% | [16]; at 1.2 µM 9% | [16]; at 3.7 µM 12%
active: [1]; at 11.0 µM 79% | [1]; at 33.0 µM 99% | [1]; at 100.0 µM 99% | [2]; at 33.0 µM 98% | [2]; at 100.0 µM 98% | [4]; at 33.0 µM 98% | [4]; at 100.0 µM 99% | [5]; at 11.0 µM 76% | [5]; at 33.0 µM 98% | [5]; [18] 98% | [5]; at 50.0 µM 99% | [5]; at 100.0 µM 99% | [6]; at 11.0 µM 80% | [6]; at 33.0 µM 98% | [6]; [18] 99% | [6]; at 50.0 µM 99.3% | [6]; at 100.0 µM 96% | [7]; at 33.0 µM 98% | [7]; at 100.0 µM 98% | [8]; [18] 99% | [8]; at 50.0 µM 99.2% | [9]; at 11.0 µM 70% | [9]; at 33.0 µM 98% | [9]; at 100.0 µM 99% | [10]; [18] 99% | [10]; at 50.0 µM 99.3% | [11]; at 11.0 µM 78% | [11]; at 33.0 µM 98% | [11]; [18] 98% | [11]; at 50.0 µM 99.5% | [11]; at 100.0 µM 99% | [12]; at 11.0 µM 96% | [12]; at 33.0 µM 98% | [12]; at 100.0 µM 99% | [13]; at 33.0 µM 98% | [13]; at 100.0 µM 98% | [14]; at 33.0 µM 97% | [14]; at 100.0 µM 99% | [15]; [18] 99% | [15]; at 50.0 µM 99.3% | [16]; at 11.0 µM 77% | [16]; at 33.0 µM 99% | [16]; at 100.0 µM 99%

From PubChem BioAssay (NCI)
